This is an account of results in PubChem BioAssay (NCATS).

A number with no mark means an inactive call. Records with an inconclusive call do not appear. Calls of active or inactive are those of the source. Unless noted, the call rests on the fitted dose curve; in most records, active means well fitted curve in the direction sought with a large enough effect; inconclusive means small, poorly fitted or top-dose-only effect, or another doubt; inactive means no such curve, though single readings can be large; an effect the other way counts as inactive or inconclusive. Bounds are passed on as bounds.

Experiment [1] addresses Lysosomal acid glucosylceramidase (Homo sapiens) (UniProt P04062). Nature of the experiment: Glucocerebrosidase-p2 (AID 348; in the data active means potency below about 10 µM; further: potency means the concentration at half of the fitted maximal effect). To be noted: purified GBA, blue fluorogenic substrate, 40 min. The gist of the method:
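Normal human glucocerebrosidase (0.2 nM) with blue fluorogenic substrate (80 uM final) in citrate/phosphate pH 5.9 with 10mM sodium taurocholate, 0.01% tween-20; 40 min RT, NaOH/glycine stop; fluorescence Ex 365/Em 440; AC50 from a titration from 0.6 nM upwards.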

Experiment [2] deals with Cytochrome P450 1A2 (Homo sapiens) (UniProt P05177). The experiment in a line: p450-cyp1a2 (AID 410; calls by dose curve; further: potency means the concentration at half of the fitted maximal effect). The settings on record: recombinant CYP1A2, luciferin-ME demethylation, luminescence; series mostly up to 57 µM. The gist of the method:
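20nM CYP1A2, 100uM Luciferin-ME (=Km), 100mM KPO4; cpd 10 min RT; +NADPH regen, 60 min RT; stop/detect 20 min; luminescence. Normalized to furafylline 57 uM = full inhibition.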

The nature of experiment [3]: Stat Signaling Pathway (AID 446; active means well fitted curve in either direction with a large enough effect, not every such curve was filed as active;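 further: ME-180 cervical cancer cells given 40 pM IL-6 alongside compound; SIE-controlled beta-lactamase reporter measured as 460/530 nm FRET emission ratio; on the % scale 0 is the no-effect control and ±100 the full control effect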). The settings on record: ME-180 SIE beta-lactamase reporter, IL-6 stimulated, 5 h; at 7.69 µM (top of the series) unless noted. The method in brief: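 FRET read-out (405 nm excitation, 460/530 nm emission) of a beta-lactamase reporter under a STAT-inducible element in ME-180 cervical carcinoma cells. Cells with compound receive 40 pM IL-6 for 5 h. Values are normalised to AC90 stimulation and AC90 JAK-inhibitor controls.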

For experiment [4], the target named is Glucocorticoid receptor (Homo sapiens) (UniProt P04150). The experiment in a line: GR-EFC Redistribution (AID 451; calls by dose curve; further: potency means the concentration at half of the fitted maximal effect). To be noted: CHO-K1 GR-EFC translocation, beta-gal luminescence, 2 h. The gist of the method: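 CHO-K1 cells expressing nuclear EA and GR-ED fragments of b-gal; compounds titrated up to 46 uM final, 2 h at 37 C. GR nuclear translocation read as complemented b-gal luminescence after 1 h RT detection.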

For experiment [5], the target named is 3',5'-cyclic-AMP phosphodiesterase 4B (Homo sapiens) (UniProt Q07343). The experiment in a line: qHTS Assay for Inhibitors of PDE-IV (AID 607; active means well fitted activation curve with a large enough effect in the main read-out, with a control signal flat, not every such curve was filed as active; further: % of control where 0% means no effect). To be noted: HEK293 ACTOne CNG channel cells, membrane potential fluorescence; series mostly up to 22.9 µM. The gist of the method: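 Cell-based read-out of cAMP via a modified cyclic nucleotide-gated channel and membrane potential dye (535/590 nm) in HEK293 cells expressing PDE4 endogenously. Compounds tested up to 22.9 uM final; 100 uM RO 20-1724 reference.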

Experiment [6] can be described thus: qHTS Assay for Identification of Small Molecule Agonists for Hypoxia Response Element Signaling Pathway (AID 914; active means well fitted activation curve with a large enough effect in the signal ratio, with a control signal flat, not every such curve was filed as active; the % refers to the signal ratio; further: potency means the concentration at half of the fitted maximal effect). The settings on record: ME-180 (cervical carcinoma) HRE-bla reporter, beta-lactamase ratio, CoCl2, 17 h; activation: active compounds read high. The gist of the method:
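Compounds in a titration series were added to ME-180 reporter cells alongside an EC50 level of CoCl2. After 17 hours, beta-lactamase activity was read as the 460nm/530nm emission ratio of CCF4, giving AC50 values.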
A general note: In qHTS, concentration-response curves come from the screen itself.

Experiment [7] in a line: Primary qHTS for small molecule stabilizers of the endoplasmic reticulum resident proteome: Secreted ER Calcium Modulated Protein (SERCaMP) assay (AID 1508630). Further: on the % scale 0 is the no-effect control and ±100 the full control effect. The settings on record: SH-SY5Y GLuc-SERCaMP (Gaussia luciferase released on ER calcium loss) secretion, thapsigargin, luminescence; series mostly up to 38.4 µM. The method in brief: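 The SH-SY5Y reporter protocol was run at 3 concentrations up to 38.3 uM (primary) or 11 concentrations (follow-up): 16 h compound, 100 nM thapsigargin for 4 h, then extracellular luciferase luminescence.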

The nature of experiment [8]: NFAT Signaling Pathway (AID 444; active means well fitted curve in either direction with a large enough effect, not every such curve was filed as active;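 further: carbachol stimulus at about its EC50 of 1 µM final; on the % scale 0 is the no-effect control and ±100 the full control effect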). The settings on record: Jurkat NFAT-bla M1, carbachol, beta-lactamase ratio, 5 h; at 7.69 µM (top of the series) unless noted. The gist of the method: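 Jurkat cells with NFAT-driven β-lactamase reporter and co-expressed M1 receptor, stimulated with carbachol (final 1 uM, ~EC50), compound titration, 5 h at 37 °C. CCF4 loaded 1 h at RT; 460/530 nm ratio gave %activity and AC50.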

The target of experiment [9] is Mitogen-activated protein kinase 10 (Mus musculus) (UniProt Q61831). The experiment in a line: JNK3 AlphaScreen Assay (AID 530; active means well fitted curve in either direction with a large enough effect, not every such curve was filed as active;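 further: kinase came from lysate of stimulated human HepG2 cells; signal reports phosphorylation of biotinylated GST-cJun 1-79 at Ser73 with 10 µM ATP; on the % scale 0 is the no-effect control and ±100 the full control effect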). The settings on record: JNK3 lysate, c-Jun phosphorylation; series mostly up to 57.1 µM. The gist of the method:
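HepG2 lysate (IL-1b/TNFa pre-activated) + biotin-GST-cJun 1-79 + anti-pSer73 cJun; cpd titration, 15 min RT; ATP 10 uM start; Tris pH 7.6, MgCl2, DTT, vanadate; beads in EDTA buffer; AlphaScreen.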
In general terms: Bead proximity is the source of the signal in Alpha formats.

Experiment [10] deals with Cytochrome P450 3A4 (Homo sapiens) (UniProt P08684). The experiment in a line: qHTS Assay for Activators of Cytochrome P450 3A4 (AID 885). Further: nearly all actives have a fitted effect of over 65% in size. To be noted: recombinant CYP3A4, Luciferin-PPXE luminescence, 60 min; series mostly up to 57.1 µM. The gist of the method: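 Luminescent readout of luciferin formed from 25 uM Luciferin-PPXE (KM level) by 20 nM CYP3A4 in 200 mM KPO4, with 60 min NADPH-driven reaction at room temperature after 10 min compound exposure. Ketoconazole (57 uM) defined 100% inhibition.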

Experiment [11] concerns the target Glucocorticoid receptor (Homo sapiens) (UniProt P04150). The experiment in a line: GR-GFP Redistribution (AID 450;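 active means compounds whose dose series gives a full or clear partial fitted curve of increased nuclear translocation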; further: potency means the concentration at half of the fitted maximal effect). The settings on record: U2OS GR-GFP nuclear translocation, laser cytometry, 2 h.
Experiment [12] addresses Cytochrome P450 2C9 (Homo sapiens) (UniProt P11712). The experiment in a line: qHTS Assay for Inhibitors and Substrates of Cytochrome P450 2C9 (AID 883). Further: on the % scale 0 is the no-effect control and ±100 the full control effect; nearly all actives have a fitted effect of over 60% in size. The settings on record: recombinant CYP2C9, luciferin-H luminescence, 60 min; series mostly up to 57.1 µM. The gist of the method: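 Human CYP2C9 (10nM) with Luciferin-H at 100uM (its KM) in 25mM KPO4; compound preincubated 10 min at 37C, then NADPH regeneration for 60 min at 37C. Luciferin read by luminescence after detection reagent; normalized to 57uM sulphaphenazole as full inhibition.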

The target of experiment [13] is Cytochrome P450 3A4 (Homo sapiens) (UniProt P08684). The experiment in a line: qHTS Assay for Inhibitors and Substrates of Cytochrome P450 3A4 (AID 884). Further: potency means the concentration at half of the fitted maximal effect; nearly all actives have a fitted effect of over 50% in size. The settings on record: recombinant CYP3A4, Luciferin-PPXE luminescence; series mostly up to 57.1 µM. The method in brief:
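Luminescent readout of luciferin produced by CYP3A4 (20 nM) dealkylation of Luciferin-PPXE, 25 uM (its KM). NADPH-driven reaction ran 60 min at RT after 10 min compound preincubation; data scaled to 57 uM ketoconazole as 100% inhibition.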

Experiment [14] can be described thus: Confirmation and Secondary Assay for Modulators of Hemoglobin Beta Chain Splicing at IVS2 654 locus (AID 910).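 Further: HeLa cells stably carrying EGFP split by mutant beta-globin IVS2-654 intron; % of control where 0% means no effect.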 The settings on record: HeLa EGFP-654 splicing reporter, GFP fluorescence, 48 h; series mostly up to 38.3 µM. The gist of the method: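 HeLa cells stably expressing EGFP interrupted by β-globin IVS2-654 intron, seeded overnight in Opti-MEM/2% FCS, then treated 2 days at 37 °C. Restored splicing read as total peak GFP intensity per well by laser scanning cytometry (488 nm excitation, 500–520 nm emission); 500 nM antisense PNA as control.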

A short description of experiment [15]: Confirmation and Secondary Assay for Modulators of Hemoglobin Beta Chain Splicing at IVS2 705 locus (AID 930).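 Further: HeLa cells stably expressing the EGFP-705 splicing reporter; % of control where 0% means no effect.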 To be noted: HeLa EGFP-705 splicing reporter, GFP fluorescence, 48 h; series mostly up to 38.3 µM. The gist of the method: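 Assay measures total GFP intensity per well in HeLa EGFP-705 cells after 2 days with compound; mis-splicing normally truncates EGFP, so fluorescence indicates corrected splicing.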

In experiment [16] the target is Cytochrome P450 2C19 (Homo sapiens) (UniProt P33261). The experiment in a line: qHTS Assay for Inhibitors and Substrates of Cytochrome P450 2C19 (AID 899). Further: potency means the concentration at half of the fitted maximal effect; nearly all actives have a fitted effect of over 60% in size. The settings on record: recombinant CYP2C19, luciferin-H EGE luminescence; series mostly up to 57.1 µM. The method in brief:
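5 nM human CYP2C19 with 10uM Luciferin-H EGE (at KM) in 50mM KPO4, compound preincubated 10 min at 37C, then NADPH regeneration for 60 min at 37C. Luciferin read by luminescence after detection reagent; normalized to 57uM ketoconazole as full inhibition.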

Experiment [17] has as its target Cytochrome P450 2D6 (Homo sapiens) (UniProt P10635). Nature of the experiment: qHTS Assay for Inhibitors and Substrates of Cytochrome P450 2D6 (AID 891). Further: potency means the concentration at half of the fitted maximal effect; nearly all actives have a fitted effect of over 60% in size. The settings on record: recombinant CYP2D6, luciferin-ME EGE luminescence; series mostly up to 57.1 µM. The gist of the method:
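Luminescent read-out of luciferin formed by 5 nM human CYP2D6 demethylating 30 uM Luciferin-ME EGE (Km level) over 60 min at room temperature after NADPH regeneration addition. Data normalized to full inhibition by 1.43 uM quinidine.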

Experiment [18] has as its target Ubiquitin carboxyl-terminal hydrolase 1 (Homo sapiens) (UniProt O94782). The experiment in a line: Inhibitors of USP1/UAF1: Pilot qHTS (AID 504865).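 Further: rhodamine fluorescence freed from ubiquitin-rhodamine substrate followed over time; top concentration of the series differs between compounds; on the % scale 0 is the no-effect control and ±100 the full control effect; nearly all actives have a fitted effect of over 35% in size.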 To be noted: purified USP1/UAF1, Ub-rhodamine cleavage fluorescence; series mostly up to 54.9 µM. The gist of the method: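 Deubiquitinase activity followed as kinetic rhodamine fluorescence release from 150 nM Ub-Rho. 1 nM USP1/UAF1 with compound, after 15 min room-temperature preincubation, in HEPES pH 7.8 buffer containing TCEP, EDTA, BSA and Tween-20.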

Chain of Cytochrome P450 1A2 (Homo sapiens) (P05177 whole entry, looked up): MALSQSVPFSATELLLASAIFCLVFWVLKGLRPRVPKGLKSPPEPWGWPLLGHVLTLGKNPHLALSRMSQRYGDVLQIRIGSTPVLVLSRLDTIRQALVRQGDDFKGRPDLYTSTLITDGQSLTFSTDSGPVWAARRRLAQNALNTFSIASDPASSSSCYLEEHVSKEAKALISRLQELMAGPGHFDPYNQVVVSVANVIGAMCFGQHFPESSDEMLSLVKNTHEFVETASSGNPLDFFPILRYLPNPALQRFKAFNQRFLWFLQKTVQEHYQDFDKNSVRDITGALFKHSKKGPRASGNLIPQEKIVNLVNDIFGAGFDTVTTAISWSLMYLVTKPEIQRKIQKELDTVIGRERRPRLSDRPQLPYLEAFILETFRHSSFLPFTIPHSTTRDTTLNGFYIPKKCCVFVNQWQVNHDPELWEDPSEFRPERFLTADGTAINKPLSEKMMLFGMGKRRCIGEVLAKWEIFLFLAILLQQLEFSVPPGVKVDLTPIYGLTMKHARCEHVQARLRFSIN
Chain of Cytochrome P450 3A4 (Homo sapiens) (P08684 whole entry, looked up): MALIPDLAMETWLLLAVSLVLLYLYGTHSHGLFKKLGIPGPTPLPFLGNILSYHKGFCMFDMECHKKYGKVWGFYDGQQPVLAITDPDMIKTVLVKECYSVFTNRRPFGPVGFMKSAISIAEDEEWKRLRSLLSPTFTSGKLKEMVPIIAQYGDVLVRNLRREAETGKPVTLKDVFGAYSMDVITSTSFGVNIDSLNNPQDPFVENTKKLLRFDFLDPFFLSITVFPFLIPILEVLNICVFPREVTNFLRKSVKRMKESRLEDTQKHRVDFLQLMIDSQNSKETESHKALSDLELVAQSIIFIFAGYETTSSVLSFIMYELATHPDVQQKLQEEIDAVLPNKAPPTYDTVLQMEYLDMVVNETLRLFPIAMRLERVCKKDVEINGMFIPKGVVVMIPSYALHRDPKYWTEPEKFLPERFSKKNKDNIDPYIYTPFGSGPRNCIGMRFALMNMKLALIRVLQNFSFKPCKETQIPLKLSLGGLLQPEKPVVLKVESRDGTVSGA
Chain of 3',5'-cyclic-AMP phosphodiesterase 4B (Homo sapiens) (Q07343 whole entry, looked up): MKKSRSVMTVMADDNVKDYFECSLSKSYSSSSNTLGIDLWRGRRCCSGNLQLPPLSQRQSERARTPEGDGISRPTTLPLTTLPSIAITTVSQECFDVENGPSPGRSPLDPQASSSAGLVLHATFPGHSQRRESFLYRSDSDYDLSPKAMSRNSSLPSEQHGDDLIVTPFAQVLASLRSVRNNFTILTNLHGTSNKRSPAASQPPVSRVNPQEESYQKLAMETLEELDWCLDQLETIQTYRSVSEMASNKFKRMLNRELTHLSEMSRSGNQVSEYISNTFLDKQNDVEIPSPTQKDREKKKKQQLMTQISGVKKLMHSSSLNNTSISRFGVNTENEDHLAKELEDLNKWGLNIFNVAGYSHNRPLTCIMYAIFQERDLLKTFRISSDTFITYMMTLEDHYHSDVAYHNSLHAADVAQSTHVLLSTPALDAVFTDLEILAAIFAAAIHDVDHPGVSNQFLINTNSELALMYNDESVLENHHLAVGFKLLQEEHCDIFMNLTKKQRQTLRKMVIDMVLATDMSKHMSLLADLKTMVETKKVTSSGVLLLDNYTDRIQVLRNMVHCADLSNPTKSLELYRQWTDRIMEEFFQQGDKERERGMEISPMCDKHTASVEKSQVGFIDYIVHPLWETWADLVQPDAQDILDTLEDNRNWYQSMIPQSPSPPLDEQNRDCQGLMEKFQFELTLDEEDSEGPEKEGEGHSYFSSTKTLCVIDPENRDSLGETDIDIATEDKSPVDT
Chain of Lysosomal acid glucosylceramidase (Homo sapiens) (P04062 whole entry, looked up): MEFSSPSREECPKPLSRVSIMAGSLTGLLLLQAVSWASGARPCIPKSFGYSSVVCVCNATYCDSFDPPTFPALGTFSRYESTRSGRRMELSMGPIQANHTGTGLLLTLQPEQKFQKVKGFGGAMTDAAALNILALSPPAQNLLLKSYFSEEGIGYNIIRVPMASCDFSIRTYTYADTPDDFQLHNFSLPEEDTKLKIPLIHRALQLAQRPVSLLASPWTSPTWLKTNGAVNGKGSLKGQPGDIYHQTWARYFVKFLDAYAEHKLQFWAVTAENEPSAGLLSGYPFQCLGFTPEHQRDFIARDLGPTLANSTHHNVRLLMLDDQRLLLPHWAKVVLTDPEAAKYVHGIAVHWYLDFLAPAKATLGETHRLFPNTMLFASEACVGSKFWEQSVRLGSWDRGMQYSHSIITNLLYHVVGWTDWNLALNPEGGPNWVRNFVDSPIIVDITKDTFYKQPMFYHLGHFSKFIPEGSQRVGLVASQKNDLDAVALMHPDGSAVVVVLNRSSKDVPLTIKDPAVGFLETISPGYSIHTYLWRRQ
Chain of Glucocorticoid receptor (Homo sapiens) (P04150 whole entry, looked up, the tested form may be a part): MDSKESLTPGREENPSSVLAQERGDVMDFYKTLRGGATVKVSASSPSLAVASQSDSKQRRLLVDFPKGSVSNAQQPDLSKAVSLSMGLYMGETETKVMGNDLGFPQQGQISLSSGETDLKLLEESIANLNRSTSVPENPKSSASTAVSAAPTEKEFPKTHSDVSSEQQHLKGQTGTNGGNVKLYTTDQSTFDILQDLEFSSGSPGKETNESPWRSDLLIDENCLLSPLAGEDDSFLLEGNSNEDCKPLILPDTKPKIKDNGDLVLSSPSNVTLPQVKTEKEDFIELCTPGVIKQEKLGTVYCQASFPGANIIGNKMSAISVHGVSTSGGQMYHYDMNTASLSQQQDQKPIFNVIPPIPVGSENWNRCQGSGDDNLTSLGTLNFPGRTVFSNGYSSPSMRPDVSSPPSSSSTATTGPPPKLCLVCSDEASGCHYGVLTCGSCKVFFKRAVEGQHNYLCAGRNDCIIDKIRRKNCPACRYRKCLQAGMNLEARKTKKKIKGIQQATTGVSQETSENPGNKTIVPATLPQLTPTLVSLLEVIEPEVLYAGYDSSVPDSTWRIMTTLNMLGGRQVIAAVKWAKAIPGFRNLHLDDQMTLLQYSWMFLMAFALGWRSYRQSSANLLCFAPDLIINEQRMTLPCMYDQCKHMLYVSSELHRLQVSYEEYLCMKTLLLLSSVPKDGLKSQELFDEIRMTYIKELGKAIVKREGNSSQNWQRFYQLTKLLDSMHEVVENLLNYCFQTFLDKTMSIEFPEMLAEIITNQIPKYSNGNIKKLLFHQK
Chain of Cytochrome P450 2D6 (Homo sapiens) (P10635 whole entry, looked up): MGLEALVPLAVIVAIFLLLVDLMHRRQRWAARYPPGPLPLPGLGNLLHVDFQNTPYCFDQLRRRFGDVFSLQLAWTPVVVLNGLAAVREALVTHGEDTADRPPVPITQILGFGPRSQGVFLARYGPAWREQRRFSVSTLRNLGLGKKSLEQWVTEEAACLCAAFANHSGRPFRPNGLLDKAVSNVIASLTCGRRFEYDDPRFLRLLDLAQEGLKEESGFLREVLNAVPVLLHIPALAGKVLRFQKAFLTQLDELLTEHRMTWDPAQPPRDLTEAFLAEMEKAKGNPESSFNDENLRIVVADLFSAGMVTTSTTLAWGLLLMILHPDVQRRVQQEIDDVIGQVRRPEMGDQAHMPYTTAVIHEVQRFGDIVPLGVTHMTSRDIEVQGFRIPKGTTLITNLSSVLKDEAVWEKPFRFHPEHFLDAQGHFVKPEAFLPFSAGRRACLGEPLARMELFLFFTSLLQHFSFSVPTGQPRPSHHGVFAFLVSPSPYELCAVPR
Chain of Cytochrome P450 2C9 (Homo sapiens) (P11712 whole entry, looked up): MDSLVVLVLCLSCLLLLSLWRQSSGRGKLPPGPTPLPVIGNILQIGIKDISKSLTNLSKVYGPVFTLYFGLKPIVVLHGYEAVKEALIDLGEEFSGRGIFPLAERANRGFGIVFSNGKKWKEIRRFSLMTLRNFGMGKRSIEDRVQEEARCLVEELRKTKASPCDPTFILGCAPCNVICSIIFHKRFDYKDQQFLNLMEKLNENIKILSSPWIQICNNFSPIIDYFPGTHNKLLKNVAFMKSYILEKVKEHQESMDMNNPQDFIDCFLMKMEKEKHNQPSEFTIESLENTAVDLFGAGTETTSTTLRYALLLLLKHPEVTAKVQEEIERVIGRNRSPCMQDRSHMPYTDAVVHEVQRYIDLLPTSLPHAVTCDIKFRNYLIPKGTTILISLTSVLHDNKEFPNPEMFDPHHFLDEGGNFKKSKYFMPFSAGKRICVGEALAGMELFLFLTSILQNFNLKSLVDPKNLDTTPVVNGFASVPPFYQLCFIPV
Chain of Cytochrome P450 2C19 (Homo sapiens) (P33261 whole entry, looked up): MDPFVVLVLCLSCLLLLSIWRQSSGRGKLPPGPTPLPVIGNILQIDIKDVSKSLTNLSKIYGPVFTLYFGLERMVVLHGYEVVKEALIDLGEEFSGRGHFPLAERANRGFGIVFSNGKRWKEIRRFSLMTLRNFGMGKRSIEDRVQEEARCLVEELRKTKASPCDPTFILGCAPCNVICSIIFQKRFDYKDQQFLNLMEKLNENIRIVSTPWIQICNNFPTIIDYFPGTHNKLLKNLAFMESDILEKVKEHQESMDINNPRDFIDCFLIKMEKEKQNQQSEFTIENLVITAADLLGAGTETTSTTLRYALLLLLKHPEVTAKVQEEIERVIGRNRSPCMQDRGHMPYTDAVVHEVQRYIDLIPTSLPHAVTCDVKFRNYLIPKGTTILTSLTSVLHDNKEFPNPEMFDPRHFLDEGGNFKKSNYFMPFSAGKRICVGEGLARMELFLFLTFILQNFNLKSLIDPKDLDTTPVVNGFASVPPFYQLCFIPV

In the case of `COc1ccc(-c2nc3cnc(N(C)C)nc3n(CCc3ccccc3)c2=O)cc1`, the Potency is more than 11.4 µM in experiment [1], 1.26 µM (active) in [2], more than 46 µM in experiment [4] and 0.794 µM (active) in experiment [6]. In addition, in [3], the activity, negative = inhibition was 121% [activator] (active). The Potency entry in experiment [5] is “inactive”. Further, in [7], the outcome was inactive.

With `O=C(Oc1ccccc1)N1CCC2(CCCN(c3cccc(-c4ccccc4)c3)C2)CC1`, the Potency is more than 11.4 µM in experiment [1] and more than 46 µM in [4]. Moreover, the Potency entry in experiment [2], in experiment [9], in experiment [5] and in experiment [10] was “inactive” each time. Moreover, the activity change, negative = inhibition in experiment [8] was -27.7%. The activity, negative = inhibition in experiment [3] is 2.68%. Also, the outcome in experiment [7] was inactive.

With `COc1ccccc1CNc1cc(-c2cccc(NS(C)(=O)=O)c2)ncn1`, the Potency in experiment [1] is more than 11.4 µM; in [2] it was 15.8 µM (active); in experiment [11], more than 46 µM; in experiment [4], more than 46 µM; in [13], 5.01 µM (active). Besides, the values for the activity change, negative = inhibition in experiment [8] and in experiment [12] were -3.65% and 33% [at 2.29 µM], respectively. The activity, negative = inhibition in [3] was -1.76%. In addition, the Potency result in experiment [9], in [5], in experiment [10] and in [14] was “inactive” each time. Besides, the call in experiment [15] and in [7] was inactive.

In the case of `Cc1cccc(CNc2cc(-c3ccc(N(C)C)cc3)ncn2)c1`, the Potency in experiment [1] was more than 11.4 µM; in experiment [2], 1 µM (active); in [11], more than 46 µM; in experiment [4] it was more than 46 µM; in [13], 6.31 µM (active); in experiment [16] it was 3.16 µM (active). For the same molecule, in [8], the activity change, negative = inhibition was -5.57%. Moreover, the activity, negative = inhibition in [3] is -19.8%. For the same molecule, the Potency entry in experiment [9], in [5], in experiment [10] and in experiment [14] was “inactive” each time. The molecule was classed as inactive in experiment [15] and in experiment [7].

Turning to `O=S(=O)(c1ccccc1)N1CCC[C@@]2(CCN(C(c3ccccc3)c3ccccc3)C2)C1`, the Potency in experiment [1] was more than 11.4 µM; in experiment [4] it was more than 46 µM; in experiment [13], 3.16 µM (active); in [17], 0.631 µM (active). In addition, the Potency result in experiment [2], in experiment [9] and in experiment [10] was “inactive” in each case. In [8], the activity change, negative = inhibition is -29.6%. Besides, in experiment [3], the activity, negative = inhibition was 13.8%. The outcome in [7] was inactive.

As for `CN(C)Cc1ccccc1-c1nccc(NC2CC2)n1`, the Potency is more than 11.4 µM in experiment [1]; 1.58 µM (active) in [2]; more than 46 µM in experiment [11]; more than 46 µM in experiment [4]; 0.631 µM (active) in experiment [17]. Further, the activity change, negative = inhibition in experiment [8] is 1.25%. The activity, negative = inhibition in experiment [3] was 5.09%. Besides, the Potency entry in experiment [9], in experiment [5], in experiment [10], in [14] and in experiment [18] was “inactive” each time. Besides, the call in [15] and in [7] was inactive.
